Out of some 5,500 compounds screened, about 2,000 (36%) were called active. Inconclusive results (about 18%) are left out. No stated cut-off is given here; in the data, active means normalized growth mostly below about 0.91 (no sharp cut-off); inconclusive means no clear call, values can overlap the other calls; inactive means mostly above about 0.92. Some of the results follow.
Assay: chemical genetic growth profiling, strain panel (AID 1159580);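 further: tested at 20 µM; growth read once vehicle control cultures reached saturation at 30 °C; 1 = growth at the plate median or of vehicle wells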
Settings: S. cerevisiae deletion strains, growth OD
[1] = locus YAL021C, strain ccr4, stronger effect = lower value
[2] = locus YAL026C, strain drs2, stronger effect = lower value
[3] = locus YAL030W, strain snc1, stronger effect = lower value
[4] = locus YBL061C, strain skt5, stronger effect = lower value
[5] = locus YBR009C, strain hhf1, stronger effect = lower value
[6] = locus YBR023C, strain chs3, stronger effect = lower value
[7] = locus YBR171W, strain sec66, stronger effect = lower value
[8] = locus YBR231C, strain swc5, stronger effect = lower value
[9] = locus YBR279W, strain paf1, stronger effect = lower value
[10] = locus YCL011C, strain gbp2, stronger effect = lower value
[11] = locus YCL016C, strain dcc1, stronger effect = lower value
[12] = locus YCL069W, strain vba3, stronger effect = lower value
[13] = locus YCR088W, strain abp1, stronger effect = lower value
[14] = locus YDL005C, strain med2, stronger effect = lower value
[15] = locus YDL040C, strain nat1, stronger effect = lower value
[16] = locus YDR001C, strain nth1, stronger effect = lower value
[17] = locus YDR069C, strain doa4, stronger effect = lower value
[18] = locus YDR137W, strain rgp1, stronger effect = lower value
[19] = locus YDR159W, strain sac3, stronger effect = lower value
[20] = locus YDR297W, strain sur2, stronger effect = lower value
[21] = locus YDR334W, strain swr1, stronger effect = lower value
[22] = locus YDR335W, strain msn5, stronger effect = lower value
[23] = locus YDR392W, strain spt3, stronger effect = lower value
[24] = locus YEL003W, strain gim4, stronger effect = lower value
[25] = locus YEL037C, strain rad23, stronger effect = lower value
[26] = locus YEL061C, strain CIN8 (second series), stronger effect = lower value
[27] = locus YER015W, strain faa2, stronger effect = lower value
[28] = locus YER016W, strain bim1, stronger effect = lower value
[29] = locus YER111C, strain swi4, stronger effect = lower value
[30] = locus YER155C, strain BEM2 (second series), stronger effect = lower value
[31] = locus YFR010W, strain ubp6, stronger effect = lower value
[32] = locus YGL167C, strain pmr1, stronger effect = lower value
[33] = locus YGL173C, strain kem1, stronger effect = lower value
[34] = locus YGL227W, strain vid30, stronger effect = lower value
[35] = locus YGL240W, strain doc1, stronger effect = lower value
[36] = locus YGL253W, strain hxk2, stronger effect = lower value
[37] = locus YHR013C, strain ard1, stronger effect = lower value
[38] = locus YHR027C, strain rpn1, stronger effect = lower value
[39] = locus YHR142W, strain chs7, stronger effect = lower value
[40] = locus YJL092W, strain hpr5, stronger effect = lower value
[41] = locus YJL095W, strain BCK1 (second series), stronger effect = lower value
[42] = locus YJL115W, strain asf1, stronger effect = lower value
[43] = locus YJL129C, strain trk1, stronger effect = lower value
[44] = locus YJL154C, strain vps35, stronger effect = lower value
[45] = locus YJL164C, strain tpk1, stronger effect = lower value
[46] = locus YJL166W, strain qcr8, stronger effect = lower value
[47] = locus YJL187C, strain SWE1, stronger effect = lower value
[48] = locus YKL160W, strain elf1, stronger effect = lower value
[49] = locus YKR026C, strain gcn3, stronger effect = lower value
[50] = locus YKR091W, strain srl3, stronger effect = lower value
[51] = locus YLL001W, strain dnm1, stronger effect = lower value
[52] = locus YLL026W, stronger effect = lower value
[53] = locus YLL041C, strain sdh2, stronger effect = lower value
[54] = locus YLR027C, strain aat2, stronger effect = lower value
[55] = locus YLR221C, strain rsa3, stronger effect = lower value
[56] = locus YLR258W, strain gsy2, stronger effect = lower value
[57] = locus YLR262C, strain YPT6 (second series), stronger effect = lower value
[58] = locus YLR320W, strain mms22, stronger effect = lower value
[59] = locus YLR342W, strain FKS1, stronger effect = lower value
[60] = locus YLR357W, strain rsc2, stronger effect = lower value
[61] = locus YLR370C, strain arc18, stronger effect = lower value
[62] = locus YLR384C, strain iki3, stronger effect = lower value
[63] = locus YML120C, strain ndi1, stronger effect = lower value
[64] = locus YMR058W, strain fet3, stronger effect = lower value
[65] = locus YMR125W, strain sto1, stronger effect = lower value
[66] = locus YMR129W, stronger effect = lower value
[67] = locus YMR205C, strain PFK2, stronger effect = lower value
[68] = locus YMR231W, strain pep5, stronger effect = lower value
[69] = locus YNL071W, strain lat1, stronger effect = lower value
[70] = locus YNL209W, strain ssb2, stronger effect = lower value
[71] = locus YNL248C, strain rpa49, stronger effect = lower value
[72] = locus YNL322C, strain KRE1 (second series), stronger effect = lower value
[73] = locus YNR049C, strain mso1, stronger effect = lower value
[74] = locus YOR001W, strain rrp6, stronger effect = lower value
[75] = locus YOR070C, strain gyp1, stronger effect = lower value
[76] = locus YOR080W, strain dia2, stronger effect = lower value
[77] = locus YOR083W, strain WHI5, stronger effect = lower value
[78] = locus YOR106W, strain vam3, stronger effect = lower value
[79] = locus YOR265W, strain rbl2, stronger effect = lower value
[80] = locus YOR270C, strain vph1, stronger effect = lower value
[81] = locus YOR290C, strain snf2, stronger effect = lower value
[82] = locus YPL051W, strain arl3, stronger effect = lower value
[83] = locus YPL078C, strain atp4, stronger effect = lower value
[84] = locus YPL106C, strain sse1, stronger effect = lower value
[85] = locus YPL240C, strain hsp82, stronger effect = lower value
[86] = locus YHR030C, strain SLT2, stronger effect = lower value

Measured: normalized growth

COc1cccc(/C=C/C(=O)O)c1C(C)C
inactive: [1] 0.952 | [2] 0.983 | [3] 0.978 | [4] 0.973 | [5] 1.01 | [6] 0.973 | [7] 0.969 | [8] 0.976 | [9] 0.995 | [10] 0.999 | [11] 0.982 | [12] 0.982 | [13] 0.977 | [14] 0.96 | [15] 0.988 | [16] 0.983 | [17] 0.97 | [18] 0.992 | [19] 0.917 | locus YDR195W, strain ref2 0.96 | [20] 0.973 | [21] 0.983 | [22] 0.994 | [23] 0.961 | [24] 0.994 | [25] 0.985 | [26] 1 | [27] 0.977 | [28] 0.981 | [29] 0.976 | [30] 0.967 | [31] 0.99 | [32] 0.978 | [33] 0.991 | [34] 0.985 | [35] 0.984 | [36] 0.98 | [37] 0.957 | [38] 0.995 | [39] 0.996 | [40] 0.983 | [41] 0.974 | [42] 0.972 | [43] 0.973 | [44] 0.983 | [45] 0.985 | [46] 0.982 | [47] 0.998 | [48] 0.987 | [49] 0.982 | [50] 0.999 | [51] 0.988 | [52] 0.972 | [53] 0.971 | [54] 0.989 | [55] 0.999 | [56] 0.986 | [57] 1.03 | [58] 0.975 | [59] 0.982 | [60] 0.945 | [61] 0.993 | [62] 0.989 | [63] 0.979 | [64] 0.976 | [65] 0.988 | [66] 0.99 | [67] 0.937 | [68] 0.977 | [69] 0.982 | [70] 1.01 | [71] 0.988 | [72] 0.951 | [73] 0.967 | [74] 0.998 | [75] 0.999 | [76] 0.994 | [77] 0.981 | [78] 1.01 | [79] 0.973 | [80] 1.02 | [81] 0.98 | [82] 0.996 | [83] 1.01 | [84] 0.929 | [85] 0.976

O=C(N/N=C\C=C\c1ccccc1)c1ccccc1-n1cccc1
inactive: locus YAL013W, strain DEP1, stronger effect = lower value 0.96 | locus YBR229C, strain ROT2, stronger effect = lower value 0.979 | locus YDL101C, strain DUN1, stronger effect = lower value 0.993 | locus YDR150W, strain NUM1, stronger effect = lower value 0.996 | locus YEL061C, strain CIN8, stronger effect = lower value 1 | locus YGR078C, strain PAC10, stronger effect = lower value 0.988 | [86] 0.925 | locus YHR087W, strain rtc3, stronger effect = lower value 0.93 | [47] 0.976 | locus YJR043C, strain POL32, stronger effect = lower value 1.01 | locus YJR075W, strain HOC1, stronger effect = lower value 0.997 | locus YLR039C, strain RIC1, stronger effect = lower value 0.87 | locus YLR058C, strain SHM2 (second series), stronger effect = lower value 0.97 | locus YLR085C, strain ARP6, stronger effect = lower value 0.836 | locus YLR262C, strain YPT6, stronger effect = lower value 0.833 | locus YML094W, strain GIM5, stronger effect = lower value 0.939 | locus YMR219W, strain ESC1, stronger effect = lower value 0.99 | locus YMR263W, strain SAP30, stronger effect = lower value 0.973 | locus YMR307W, strain GAS1, stronger effect = lower value 0.713 | locus YNL128W, strain TEP1, stronger effect = lower value 0.987 | locus YNL153C, strain GIM3, stronger effect = lower value 1 | locus YNL298W, strain CLA4 (second series), stronger effect = lower value 0.928 | locus YNL322C, strain KRE1, stronger effect = lower value 0.996 | locus YNR030W, strain Alg12, stronger effect = lower value 0.906 | locus YPL055C, strain LGE1, stronger effect = lower value 0.899 | locus YPL241C, strain CIN2, stronger effect = lower value 0.948 | locus YPR135W, strain CTF4, stronger effect = lower value 0.795

CC(=O)/C(=C\c1ccccc1)CC(=O)O
inactive: [1] 1 | [2] 0.995 | [3] 1 | [4] 1 | [5] 0.986 | [6] 1 | [7] 0.992 | [8] 0.982 | [9] 0.999 | [10] 0.988 | [11] 0.991 | locus YCL061C, strain MRC1, stronger effect = lower value 0.994 | [12] 0.997 | [13] 0.998 | [14] 0.998 | [15] 0.985 | [16] 0.992 | [17] 0.982 | [18] 1.01 | [19] 0.97 | locus YDR195W, strain ref2 0.948 | [20] 0.994 | [21] 0.996 | [22] 0.996 | [23] 0.775 | [24] 0.992 | [25] 0.997 | [26] 0.989 | [27] 0.996 | [28] 0.993 | [29] 0.992 | [30] 0.923 | [31] 0.994 | [32] 0.993 | [33] 0.991 | [34] 0.991 | [35] 0.978 | [36] 0.984 | [37] 0.956 | [38] 0.996 | [86] 0.976 | locus YHR079C, strain IRE1, stronger effect = lower value 0.954 | [39] 1.01 | [40] 0.991 | [41] 0.992 | locus YJL095W, strain BCK1, stronger effect = lower value 0.967 | [42] 0.993 | [43] 0.984 | [44] 1 | [45] 1 | [46] 0.976 | [47] 0.997 | locus YJR066W, strain TOR1, stronger effect = lower value 0.899 | [48] 1.01 | [49] 0.986 | [50] 0.999 | [51] 0.98 | [52] 0.991 | [53] 1 | [54] 0.997 | locus YLR113W, strain HOG1, stronger effect = lower value 0.972 | [55] 1 | [56] 0.992 | [57] 1.02 | [58] 0.971 | [59] 0.993 | [60] 0.957 | [61] 0.998 | [62] 0.992 | [63] 1.01 | [64] 0.992 | [65] 0.955 | [66] 0.988 | [67] 0.967 | [68] 0.995 | [69] 0.995 | locus YNL183C, strain NPR1, stronger effect = lower value 0.927 | [70] 1 | [71] 0.982 | [72] 0.991 | [73] 0.998 | [74] 1 | [75] 0.995 | [76] 0.99 | [77] 1.02 | [78] 1.01 | locus YOR231W, strain MKK1, stronger effect = lower value 0.969 | [79] 0.993 | [80] 0.98 | [81] 0.981 | [82] 1.01 | [83] 1.01 | [84] 0.997 | [85] 0.987 | locus YPL256C, strain CLN2, stronger effect = lower value 0.968

From PubChem BioAssay AID1159580 (chemical genetic matrix, 2015)
